Assay outcomes as filed in PubChem BioAssay.
Shown are actives, neighbours in structure and some others; about 2.9% of the full set was active somewhere.
PLC-gamma1 inh – inhibitors of human phospholipase C gamma1; P19174; actives 0.84% (n = 370,000); inhibition, % at 12.2 µM; purified PLC-gamma1, fluorogenic substrate, fluorescence; in the data active = inhibition above about 9.5%
ADAM17 inh – ADAM17 inhibition, QFRET primary screen; P78536; AID 720648; actives 0.83% (n = 370,000); inhibition, % at 6.95 µM; recombinant ADAM17, EDANS/DABCYL FRET peptide cleavage;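 active = inhibition above the mean of compounds lying between control limits plus 3 SD, set per campaign, cut at about 8.5% in these data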;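 also: 0% = DMSO-only wells as the low control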
KLK7 zymogen act – activators of human kallikrein-7 zymogen. P49862. purified proKLK7, EDANS-DABCYL substrate fluorescence; 100% is mature enzyme control, 0% vehicle. activation, % at 7 µM. actives 0.9% (n = 370,000). AID 652039;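 active = activation above the mean of all tested compounds plus 3 SD, computed per campaign excluding outliers beyond control limits, cut at about 13% in these data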
PLCb3 inh – blocks human PLC-beta3 enzyme activity; Q01970; Purified PLC-beta3, fluorogenic substrate, fluorescence; inhibition, % at 12.2 µM; actives 0.18% (n = 370,000); in the data active = inhibition above about 11%;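 also: 0% = median of compound wells on plate and 100% = full blocker control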
Target sequence (Q01970 whole entry, looked up): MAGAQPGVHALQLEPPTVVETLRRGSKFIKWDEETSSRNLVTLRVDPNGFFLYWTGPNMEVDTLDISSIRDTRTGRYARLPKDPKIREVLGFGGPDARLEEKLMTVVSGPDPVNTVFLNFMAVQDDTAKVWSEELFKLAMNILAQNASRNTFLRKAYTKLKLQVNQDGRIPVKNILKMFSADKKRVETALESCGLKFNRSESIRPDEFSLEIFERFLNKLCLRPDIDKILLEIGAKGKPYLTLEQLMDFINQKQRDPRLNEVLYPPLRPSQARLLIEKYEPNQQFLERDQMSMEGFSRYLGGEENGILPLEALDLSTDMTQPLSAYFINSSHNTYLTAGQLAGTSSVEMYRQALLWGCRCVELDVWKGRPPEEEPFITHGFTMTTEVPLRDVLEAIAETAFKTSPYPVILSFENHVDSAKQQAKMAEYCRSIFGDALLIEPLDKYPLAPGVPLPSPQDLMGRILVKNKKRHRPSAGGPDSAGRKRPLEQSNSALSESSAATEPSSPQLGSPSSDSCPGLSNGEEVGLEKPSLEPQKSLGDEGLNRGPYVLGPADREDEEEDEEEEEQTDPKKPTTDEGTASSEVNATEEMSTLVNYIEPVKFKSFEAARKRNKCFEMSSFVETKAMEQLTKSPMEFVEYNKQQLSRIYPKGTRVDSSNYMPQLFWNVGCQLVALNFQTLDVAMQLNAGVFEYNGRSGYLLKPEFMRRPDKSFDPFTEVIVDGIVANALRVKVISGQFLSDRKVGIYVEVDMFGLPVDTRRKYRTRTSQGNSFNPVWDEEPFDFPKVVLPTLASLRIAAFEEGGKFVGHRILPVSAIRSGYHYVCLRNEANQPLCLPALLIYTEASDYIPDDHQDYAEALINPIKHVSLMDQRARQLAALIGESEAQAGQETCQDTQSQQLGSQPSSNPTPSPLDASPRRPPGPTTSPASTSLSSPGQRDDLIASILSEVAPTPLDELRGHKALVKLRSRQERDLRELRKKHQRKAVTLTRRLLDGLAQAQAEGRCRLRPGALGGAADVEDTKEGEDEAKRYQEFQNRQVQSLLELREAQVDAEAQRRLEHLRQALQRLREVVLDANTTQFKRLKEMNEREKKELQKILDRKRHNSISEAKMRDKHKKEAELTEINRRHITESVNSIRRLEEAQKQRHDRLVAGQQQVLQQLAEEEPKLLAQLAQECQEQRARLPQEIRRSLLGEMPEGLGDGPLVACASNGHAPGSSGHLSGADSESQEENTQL
ADAM10 inh – inhibits human ADAM10; O14672; recombinant ADAM10, EDANS/DABCYL FRET peptide cleavage, 3 h; inhibition, % at 7 µM; actives 0.62% (n = 370,000);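 active = inhibition above a per-campaign cutoff equal to the mean of compounds falling between control-based bounds plus 3 SD, cut at about 20% in these data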;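 also: 0% = DMSO wells while the 100% control is not disclosed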
ADAM10 counter – inhibits human ADAM10 in ADAM17 exosite counter-screen; shares compounds with ADAM17 inh; recombinant ADAM10, EDANS/DABCYL FRET peptide cleavage, 3 h; inhibition, % at 6.95 µM; actives 47% (n = 2,900);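 active = mean inhibition over the triplicate runs exceeds the activity threshold set in the earlier primary screen, cut at about 20% in these data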;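 also: 0% = DMSO wells and 100% = marimastat wells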
ADAM17 confirm – human ADAM17 inhibition, confirmation; AID 743257; inhibition, % at 6.95 µM; actives 65% (n = 2,900); shares compounds with ADAM17 inh; recombinant ADAM17, EDANS/DABCYL QFRET peptide cleavage;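 active = mean inhibition across replicates above the hit cutoff set in the primary screen, cut at about 8.5% in these data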;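 also: 0% = DMSO wells and 100% = marimastat wells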
The depositor's hits bear a star; x = no result shown.

SMILES | PLC-gamma1 inh | ADAM17 inh | KLK7 zymogen act | PLCb3 inh | ADAM10 inh | ADAM10 counter | ADAM17 confirm
CCOc1cccc(-c2c(C(=O)N/N=C/c3ccc(C)s3)nnn2-c2nonc2N)c1 | -10 | 9.7* | 1 | -27 | 13 | -20 | 3
COC(=O)c1cc2c(c3c4cc(C)ccc4n(S(=O)(=O)c4cccc(C)c4)c13)C(=O)N(Cc1ccccc1OC)C2 | -7 | 3 | -1 | -37 | 3 | x | x
O=C(OCCOc1cccc(Cl)c1)c1cc(S(=O)(=O)N2CCOCC2)ccc1F | -2 | 10* | 0 | -5 | 6 | 12 | 6
Cc1ccc(S(=O)(=O)N2C[C@H]3C(=O)C[C@@H](c4ccccc4)N(S(=O)(=O)c4ccc(C)cc4)[C@H]3C[C@H]2c2cccc3ccccc23)cc1 | 6 | 11* | 0 | 1 | 7 | 18 | 13*
COCC(=O)N(C[C@H]1[C@H](c2ccccc2)[C@@H](CO)N1C(=O)NC(C)C)C(C)C | 3 | 0 | 0 | 0 | 4 | x | x
Cc1c(NC(=O)C(C)Oc2cccc(F)c2)c(=O)n(-c2ccccc2)n1C (stereo not drawn) | -3 | -1 | 0 | -2 | -3 | x | x
Cc1ccccc1NC(=O)OCCN1CCCC12CCC(c1ccccc1)CC2 (stereo not drawn) | 0 | 2 | x | -1 | 7 | x | x
COc1ccc(/C=N\NC(=O)c2ccccc2)cc1COc1ccccc1 | -17 | 5 | 0 | -26 | 3 | x | x
O=C(Cn1c(-c2ccccc2)noc1=O)Nc1ccc(N2CCCCCC2)cc1 | 3 | 11* | 0 | -30 | 17 | 24* | 17*
Cc1ccc(CNC(=O)c2c(-c3ccccc3)sc3ccccc23)o1 | 2 | -2 | 0 | -2 | 3 | x | x
OCCCn1c(C2CCCN2c2nc(-c3ccc(Cl)cc3)cs2)nc2cc(Cl)c(Cl)cc21 (stereo not drawn) | 4 | 9.1* | -1 | 6 | 19 | 27* | 12*
COc1ccc(-c2csc(NC(=O)COc3ccc(N(C)S(=O)(=O)c4ccc(C)cc4)cc3)n2)cc1 | 4 | 9.9* | 0 | 3 | 11 | 12 | 9
CNS(=O)(=O)c1ccc(C(=O)NCC(=O)NCCC(c2ccccc2)c2ccccc2)cc1 | 5 | 9.7* | 0 | 3 | 3 | 6 | 2
CC(C)Nc1nc(Cl)nc(NNC(=O)C(C)Oc2ccccc2)n1 (stereo not drawn) | 7 | 9.0* | 0 | 4 | 5 | -2 | -2
O=C(Cn1c(=O)sc2ccccc21)Nc1ccc(S(=O)(=O)N2CCCCC2)cc1 | 5 | 8.8* | 0 | 4 | 11 | 30* | 17*
c1ccc(-c2csc(Nc3ccccn3)n2)cc1 | 0 | 1 | 0 | -8 | 4 | x | x
COc1cc(/C=C(\C#N)c2ccccn2)ccc1OCc1ccccc1 | -9 | 9.4* | 0 | -16 | 0 | 9 | 16*
COC(=O)c1ccc(C2/C(=C(/O)c3ccc(OC)cc3)C(=O)C(=O)N2CC2CCCO2)cc1 (stereo not drawn) | 0 | -4 | 0 | 4 | -4 | x | x
Cc1cc(N2CCN(C(=O)OC(C)(C)C)C[C@@H]2C)ccc1N1CCS(=O)(=O)CC1 | -3 | -2 | 0 | 1 | -2 | x | x
O=C(CCc1nc(-c2ccccc2)no1)NC1CCCCC1 | 4 | 9.0* | 0 | 5 | 3 | -5 | 2
O=C(/C=C/c1cccc([N+](=O)[O-])c1)NCCSCc1cccc(Cl)c1 | 7 | 13* | 0 | 2 | 19 | 22* | 12*
CC(O)(c1ccc(F)c(F)c1)c1nc(-c2cccc(F)c2)cs1 (stereo not drawn) | 2 | 4 | 0 | 0 | 6 | x | x
C[C@@H]1CCCCO[C@H](CN(C)C(=O)NC2CCCCC2)[C@@H](C)CN([C@H](C)CO)C(=O)c2cc(NC(=O)c3ccccc3)ccc2O1 | -1 | -1 | 0 | -2 | -9 | x | x
Cc1ccc(S(=O)(=O)NCC(=O)OCC(=O)NCc2ccc3c(c2)OCO3)cc1 | 2 | -3 | 0 | 2 | -6 | x | x
COc1ccc(N2CCN(C(=O)C3CCN(S(=O)(=O)c4c(C)noc4/C=C/N(C)C)CC3)CC2)cc1 | 7 | 10* | 0 | -8 | 18 | 0 | 1
SMILES | PLC-gamma1 inh | ADAM17 inh | KLK7 zymogen act | PLCb3 inh | ADAM10 inh | ADAM10 counter | ADAM17 confirm
COCCN=c1scc(-c2ccco2)n1/N=C/c1ccc(O)c(O)c1O | -7 | 1 | 0 | -14 | 10 | x | x
CS(=O)c1ccccc1-c1nc(-c2ccc([N+](=O)[O-])cc2)no1 (stereo not drawn) | 6 | 11* | 0 | -3 | 8 | 22* | 8
C[N+]1(C)CC[C@H](OC(=O)[C@@](O)(c2ccccc2)C2CCCC2)C1 | 1 | -1 | 0 | 3 | 3 | x | x
CCN(CC)S(=O)(=O)c1ccc(Cl)c(NC(=S)NC(=O)C2CCCC2)c1 | 4 | 5 | -1 | -5 | 10 | x | x
CN(Cc1ccccc1)C(=O)c1ccc(NC(=O)Cc2ccc(NC(=O)C3CCCN(C(=O)CCc4ccccc4)C3)cc2)cc1 (stereo not drawn) | 0 | 9.4* | 1 | 2 | 11 | 21* | 11*
CCc1ccc(CCNC(=O)OCCCN2CCC3(CCC(c4ccccc4)CC3)C2=O)cc1 (stereo not drawn) | 0 | 9.4* | 1 | -10 | 12 | 36* | 15*
CCCCC(=O)N(C)c1c(CC)nc2c(OCC3CCCCC3)cccn12 | 1 | 9.7* | 1 | 0 | 5 | 0 | 3
O=C(COC(=O)CC1Sc2ccccc2NC1=O)NCc1ccccc1 (stereo not drawn) | 4 | -2 | 0 | 1 | -1 | x | x
CC(c1ccccc1)n1c(SCC(=O)N2CC(=O)Nc3ccccc32)nc2ccccc2c1=O (stereo not drawn) | 6 | 8.9* | 1 | -1 | 15 | 37* | 16*
COc1cccc(C(C[N+](=O)[O-])c2c(C)[nH]n(-c3ccccc3)c2=O)c1 (stereo not drawn) | 3 | 0 | 0 | -4 | -2 | x | x
O=C(NC1CCCCC1)C(c1ccnc2ccccc12)N1CCc2ccccc2C1 (stereo not drawn) | -3 | -4 | -1 | -9 | -14 | x | x
COc1cccc(C2C(C#N)=C(N)Oc3c2oc(CO)cc3=O)c1 (stereo not drawn) | -20 | 14* | 1 | -23 | -2 | 6 | 11*
O=C(CNC(=S)N(Cc1ccccc1)Cc1ccccc1F)NCc1ccccc1 | -1 | 9.1* | 0 | -3 | 12 | 30* | 13*
CCN(CC)c1nc2ccccc2n(Cc2cccc(OC)c2)c1=O | -20 | -4 | -2 | -37 | -2 | x | x
CCc1ccc(OCC2c3cc(OC)c(OC)cc3CCN2C(=S)NCCOC)cc1 (stereo not drawn) | 5 | 10* | -1 | 0 | 17 | 39* | 21*
Cc1ccc(S(=O)(=O)Nc2ccc(N(C)C)cc2)cc1 | 1 | 3 | 1 | -1 | -17 | x | x
